Laboratory results published in the supplement of paper PMC10338343.
± gives the standard deviation.

test system: MILI (PIWIL2) piRISC loaded with piRNA #1 (26 nt); assay: pre-steady-state target cleavage rate (min^-1); guide: piRNA #1 5'p-UGAGGUAGUAGGUUGUAUAGUAUCCA; MIWI and MILI are mouse PIWI proteins and EfPiwi is from a freshwater sponge; tags in brackets are library labels; higher = faster piRNA-guided slicing of the target; conditions: auxiliary factor: 500 nM mouse GTSF1
Protocol: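 Cleave-'n-Seq: a library of target RNAs (target site embedded in constant flanks, ACAGCATTCCGCGTTAGTGATATCCG... 5' flank; DNA-blocked outside the site) at 0.1 nM was incubated with 1 nM active mouse MILI or MIWI piRISC (synthetic 5'-monophosphorylated piRNA guide) with or without 500 nM mouse GTSF1 at 33 °C for 1 min to 16 h. Uncleaved targets were sequenced and normalised to non-target controls, and the pooled three trials were fitted to a burst-and-steady-state model to give the pre-steady-state cleavage rate (min^-1; k3 is constrained to at most 1e-4). Sequence is the target site only; target names encode pairing extent (gX:gY) and contiguous / 1-mismatch / 2-mismatch / bulge geometry. Fits with R² ≤ 0 are excluded.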

| Sequence | pre-steady-state target cleavage rate |
| --- | --- |
| GGAGACCUAUCUAUAAAACCUACUACCUCA | 0.0877 ± 0.013 |
| GGAGACCUAUGAUAACAAGCCUACUACCUCA | < 0.0001 |
| GGAGACGAUACUAUACAACCUACUCACCUCA | 0.122 ± 0.019 |
| GGAGAGGAUACUAUACAACCUACGACCUCA | 0.1 ± 0.013 |
| GGAGACCUUACUAUACAACCUACUACAUCA | 0.106 ± 0.013 |
| GGAGACCUAUGAUAUGUGCCUACUACCUCA | < 0.0001 |
| GGAGACCUAUGUAUACAUCCUACUACCACA | 0.163 ± 0.017 |
| GGAGACCAUAGUAUACAACCUACUACCUGA | 0.0652 ± 0.012 |
| GGAGUGGAUACUAUACAACCUACUACCUUA | 0.112 ± 0.011 |
| GGAGUGGAUAGUAUACAACCUUCUACCUCA | 0.0115 ± 0.0038 |
| GGAGACCUAUCAAUACAACCUUCUACCUCA | 0.00474 ± 0.0027 |
| GGAGACCUAACUACUACAACCUACUACCUCA | 0.107 ± 0.026 |
| GGAGACGAUAGAUUACAACCUACUACCUCA | 0.0557 ± 0.011 |
| GGAGACCUAUGAUUUACAACCUACUACCUCA | 0.00564 ± 0.003 |
| GGAGACCUUACUAUACAACCUUCAACCUCA | 0.00437 ± 0.003 |
| GGAGACGAAACUAUACAUCCUACUACCUCA | 0.255 ± 0.026 |
| GGAGAGGAUACUAUACAACCUCCUACCUCA | 0.0496 ± 0.0063 |
| GGAGACGAUACUAUAGAAGCUACUACCUCA | 0.16 ± 0.014 |
| GGAGACCUAACAUAUACAACCUACUACCUCA | 0.026 ± 0.012 |
| GGAGACCUAUGAAUACUACCUACUACCACA | 0.00343 ± 0.0025 |

| Sequence | pre-steady-state target cleavage rate |
| --- | --- |
| GGAGACCAUACUAUACAACCUACUACUUCA | 0.189 ± 0.019 |
| GGAGACCAUACUAUACAUCCUUCUACCUCA | 0.042 ± 0.0097 |
| GGAGACCUUACUAUACUACCUACUAGCUCA | 0.142 ± 0.016 |
| GGAGACCUAUGAAUACAAGCUACUAGCUCA | 0.00622 ± 0.0027 |
| GGAGACCUAUGAAUACAACCUACUGACCUCA | 0.00755 ± 0.0029 |
| GGAGACCUAUGAUAUGUUCCUACUAGGUCA | < 0.0001 |
| GGAGACCUAUGAUUACAAUCUACUACCUCA | 0.00319 ± 0.0026 |
| GGAGUGGAUACUAUACAACCUACUACCUACA | 0.122 ± 0.013 |
| GGAGACCUAUGAAUACAAGCUUCUACCUCA | 0.0038 ± 0.002 |
| GGAGAGGAUACAAUACAAGCUACUACCUCA | 0.178 ± 0.017 |
| GGAGACGAUACUAUAUCAACCUACUACCUCA | 0.123 ± 0.013 |
| GGAGACCAUACUAUACUUGCUACUACCUCA | 0.0454 ± 0.0044 |
| GGAGACGAUUCUAUACAACCAACUACCUCA | 0.00752 ± 0.0023 |
| GGAGUGGUUACUAUACUACCUACUACCUCA | 0.183 ± 0.01 |
| GGAGACCAUACUAUACAACCUACUACCUCCA | 0.137 ± 0.018 |
| GGAGACCUAUGAUUACAACUUACUACCUCA | 0.00657 ± 0.0024 |
| GGAGUGGAUACUAUACAACCUACUACCUCA [g2:g26:cont:t1A] | 0.2 ± 0.011 |
| GGAGUGGAUACUAUACAACCUACUGCCUCA | 0.102 ± 0.0082 |
| GGAGACCUAACUAUACAACGUACUUCCUCA | 0.0215 ± 0.0078 |
| GGAGACGAUACUAUACAAGCUAGUACCUCA | 0.105 ± 0.028 |
